# From PubChem
# Compounds with a hit are over-represented: about 7.4% of the library has one in this group of screens.
# Rab9 prom act – Rab9 promoter activation; Potency, µM (titrated, usually from 9.22 µM), for the others: top-dose activation, negative = inhibition, usual class: activators; Huh7 Rab9 promoter-luciferase reporter, luminescence, 24 h; AID 485297; hit rate 2.8% among 320,000; note: % of control where 0% means no effect; nearly all actives have a fitted effect of over 60% in size
#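 Huh7 cells stably carrying a Rab9 promoter-luciferase reporter, 1500 cells per well in OP-MEM I with 10% FBS, treated with compound 24 hours at 37C. Luciferase activity read by luminescence after 10 minutes with Amplite reagent.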
# NPC1 promoter act – activators of NPC1 promoter; Potency, µM (top dose mostly 9.22 µM), inactives show top-dose activation, usual class: activators; hit rate 2.4% among 320,000; Huh7 NPC1 promoter luciferase reporter, 24 h; note: % of control where 0% means no effect; nearly all actives have a fitted effect of over 60% in size
#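 Quantitative HTS used a cell-based reporter: Huh7 cells stably bearing the NPC1 promoter upstream of luciferase were treated with compounds for 24 h, and promoter activation was read as luminescence.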
# FLuc counter – counter-screen for miR-21 project: firefly luciferase inhibitors or activators; purified FLuc, Km substrates, luminescence inhibition; Potency, µM (highest dose often 57.5 µM), without a hit: at the highest dose activity change, negative = inhibition, hits mostly inhibitors; hit rate 6.9% among 360,000;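 note: plate controls were vehicle for no effect and reference inhibitor for full effect; nearly all actives have a fitted effect of over 55% in size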
# Target sequence (P08659 whole entry, looked up): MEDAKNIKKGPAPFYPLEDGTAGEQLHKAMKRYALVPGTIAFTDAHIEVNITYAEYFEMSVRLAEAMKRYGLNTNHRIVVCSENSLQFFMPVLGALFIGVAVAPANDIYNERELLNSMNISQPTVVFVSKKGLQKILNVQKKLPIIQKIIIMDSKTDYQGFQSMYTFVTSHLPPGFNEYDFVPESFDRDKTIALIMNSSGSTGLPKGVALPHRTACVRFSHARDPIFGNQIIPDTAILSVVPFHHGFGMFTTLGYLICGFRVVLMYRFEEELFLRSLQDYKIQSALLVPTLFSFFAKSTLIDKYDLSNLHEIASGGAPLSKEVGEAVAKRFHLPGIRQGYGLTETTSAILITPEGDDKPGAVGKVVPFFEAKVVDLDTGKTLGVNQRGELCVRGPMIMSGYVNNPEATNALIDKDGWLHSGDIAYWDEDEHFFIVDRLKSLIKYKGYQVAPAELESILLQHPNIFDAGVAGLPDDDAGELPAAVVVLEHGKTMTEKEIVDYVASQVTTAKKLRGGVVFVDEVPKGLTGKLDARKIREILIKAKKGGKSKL
#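 Purified P. pyralis luciferase (10nM final) with 10uM D-luciferin and 10uM ATP (Km levels) in 50mM Tris acetate pH 7.5, 10mM Mg acetate, 0.01% Tween-20, 0.05% BSA; qHTS 6-point titration, ~60 µM downward; luminescence read.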
# ELG1 genotox – inducers of genotoxicity in HEK293T ELG1-luciferase cells; HEK293T ELG1-luciferase reporter, luminescence, 16 h; Potency, µM (series often up to 46 µM), inactives show top-dose activity change, positive = activation, most hits filed as activators; hit rate 1.3% among 330,000; AID 504466; note: % of control where 0% means no effect; nearly all actives have a fitted effect of over 60% in size
#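 16 hr compound incubation (37 °C, 5% CO2) of HEK293T cells carrying luciferase-tagged ELG1; luciferase then measured by ONE-Glo luminescence after 30 min at RT.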
# SMN2 splice up – increases expression of the SMN2 splice variant; hit rate 2.8% among 210,000; AID 1458; HEK293 SMN2-luciferase splicing reporter, luminescence, 30-36 h; Potency, µM (titrated, usually from 46.1 µM), for the others: top-dose activity change, positive = activation, most hits filed as activators; note: % of control where 0% means no effect; nearly all actives have a fitted effect of over 55% in size
#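 HEK293 cells carry an SMN2 […]–luciferase reporter in which exon 7 inclusion puts luciferase in frame. Cells were plated 10-12 h before compound addition, then incubated 30-36 h at 37C. ONE-Glo luminescence was read; sodium butyrate at 4.5 mM final served as control.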
# Numbers without * were called inactive; ? = inconclusive; / = no result shown; [ ] = another dose, or the depositor's remark. Calls come from the whole dose curve; as a rule, active = well fitted curve in the direction sought with a large enough effect; inconclusive = small, poorly fitted or top-dose-only effect, or another doubt; inactive = no such curve, though single readings can be large; an effect the other way counts as inactive or inconclusive. Potency is the fitted concentration of half-maximal effect.
SMILES,Rab9 prom act,NPC1 promoter act,FLuc counter,ELG1 genotox,SMN2 splice up
CCCCc1nc2cc(C(=O)N3CCC(OC)CC3)ccc2o1,?,0.8%,?,12.6%,/
O=C(NCCCn1ccnc1)c1cc2c(s1)CCCCC2,7.5%,8.2%,16.9µM*,?,9.1%
COc1cc(/C=N/Nc2nc3ccccc3[nH]2)cc(OC)c1O,20.6%,14.2%,4.78µM*,14.3%,/
CCc1ccc(NC(=O)[C@H](CSCc2ccccc2)N2Cc3ccccc3C2=O)cc1,/,/,2.1%,/,1.0%
CCOC(=O)c1sc2nc(C)n(CC(=O)Nc3cccc(Cl)c3)c(=O)c2c1C,/,/,0.9%,/,-7.9%
Cc1cccc(/C=N/NC(=O)c2cc(Br)ccc2O)n1,18.8%,10.2%,23.9µM*,?,/
O=C(COc1ccc2oc(-c3ccccc3)cc(=O)c2c1)NCc1ccco1,?,6.0%,2.39µM*,15.6%,-26.6%
CCn1c(SCC(=O)Nc2ccccc2)nc2c([nH]c3ccccc32)c1=O,/,/,-1.4%,/,/
CCCCOc1cccc(C(=O)Nc2ccc(NC(=O)c3cccs3)cc2)c1,-5.5%,-7.7%,-1.7%,18.2%,/
CCOc1ccc(-c2ccc(SCC(=O)Nc3nnc(C)s3)nn2)cc1,?,?,0.301µM*,0.2%,?
Cc1ccc(/C=C/C(=O)Nc2ccc(N(C)C)cc2)o1,?,?,3.01µM*,?,14.1µM*
COc1ccc(OC)c(C(=O)c2c(C)oc3cc([N+](=O)[O-])c(O)c([N+](=O)[O-])c23)c1,4.1%,0.7%,21.3µM*,3.4%,/
CCOc1ccccc1CNC(=O)c1cnc2sc(N3CCCC3)nn2c1=O,/,/,-9.9%,/,/
Oc1ccc(N=Nc2cccc(C(F)(F)F)c2)cc1C=Nc1ccc(N2CCOCC2)cc1,29.0%,17.8%,-1.9%,15.3%,-63.4%
COc1ccc2nc(N(Cc3cccnc3)C(=O)COc3ccccc3)sc2c1,/,/,-10.8%,/,/
CC(NC(=O)C1=Cc2ccccc2OC1)c1ccccc1 (stereo not given),/,/,-3.0%,/,/
C=CCc1ccccc1OCc1nc2ccccc2n1CC,/,/,?,/,-12.2%
CC1CCN(C(=O)c2[nH]cnc2C(=O)NCc2ccc(CNC(=O)OC(C)(C)C)cc2)CC1,-7.8%,-1.0%,3.7%,-5.6%,/
C/C(O)=C/c1nc2ccccc2[nH]c1=O,-3.1%,-3.8%,0.6%,2.7%,-12.0%
CC(=O)Nc1cc(C(=O)OCC(=O)c2ccc(Cl)cc2Cl)ccc1C,2.1%,-2.6%,2.39µM*,-1.4%,-6.6%
C/C(=N\Nc1ccc(Cl)c(C(=O)O)c1)c1cc2ccccc2o1,?,18.4%,26.9µM*,?,24.7%
COc1ccc(NC(=O)C(NC(=O)/C=C\c2ccc3c(c2)OCO3)c2ccccc2)cc1 (stereo not given),/,/,-0.5%,/,2µM*
CC1CCC(NC(=O)c2cc3c(s2)CCCC3)CC1 (stereo not given),?,?,12µM*,?,/
CN(C)c1cc(O)c(C(=S)Nc2ccccc2)c(N(C)C)c1,20.0%,24.3%,23.9µM*,-3.9%,5.0%
COc1ccc([C@H]2[C@H](C(=O)OC(C)(C)C)N3N=Cc4ccccc4C3C23C(=O)c2ccccc2C3=O)cc1OC (stereo not given in full),-1.5%,-0.1%,15.1µM*,-2.1%,10.0%
SMILES,Rab9 prom act,NPC1 promoter act,FLuc counter,ELG1 genotox,SMN2 splice up
COc1ccccc1C(=O)Nc1nnc(-c2ccc3c(c2)CCCC3)o1,-13.6%,5.0%,?,3.2%,-3.2%
CCOC(=O)c1sc(-c2ccc(Cl)cc2Cl)nc1O,-1.3%,-4.5%,16.9µM*,2.4%,/
Cc1nc2cc(-c3cccc(F)c3)nn2c(C)c1CCC(=O)NC1CCCCC1,/,/,12µM*,/,-12.5%
CC(=O)c1cccc(NC(=O)c2ccc3c(Cl)c4c(nc3c2)CCCC4)c1,12.6%,5.2%,?,-0.2%,-5.0%
Cc1cc(N2CCN(C)CC2)nc2ccc(NC(=O)Nc3ccccc3Br)cc12,/,/,1.51µM*,/,/
Cc1ccc(OC(=O)c2oc3ccc(F)cc3c2C)c(C)c1,8.2%,22.5%,7.57µM*,13.6%,16.9%
O=C(Nc1ccccc1C(=O)O)/C(=C/c1ccc(Cl)cc1Cl)NC(=O)c1ccco1,5.3%,1.3%,-3.2%,1.3%,/
COc1ccc(NC(=O)CCc2c(C)nn(-c3ccc(N4CCOCC4)nn3)c2C)cc1,15.5%,16.4%,?,16.7%,/
CC1(C)CC(=O)C(C(c2cccc(O)c2O)C2C(=O)CC(C)(C)CC2=O)C(=O)C1,/,/,/,/,0.1%[9.22 µM]
Brc1ccc(OCc2nc3ccccc3[nH]2)cc1,2.51µM*,3.16µM*,2.39µM*,?,/
COc1ccc(C(=O)OCc2cc(=O)n3c(C)csc3n2)cc1F,2.24µM*,3.98µM*,?,?,/
c1ccc(-c2cc(-c3ccccc3)on2)cc1,1.41µM*,1.41µM*,0.757µM*,5.8µM*,/
CC(C)NC(=O)c1cc2c(s1)CCCC2,-5.3%,-1.9%,?,10.5%,-17.4%
Clc1ccc(Nc2ccc(-n3ccnc3)nn2)cc1Cl,4.2%,0.8%,26.9µM*,-1.4%,-1.9%
CCCCOc1ccc(C(=O)NCCc2ccccc2)cc1,1.12µM*,0.316µM*,6.01µM*,?,/
COc1ccccc1NC(=O)Nc1nc(CC(=O)Nc2cc(F)ccc2F)cs1,-0.3%,1.3%,?,-5.6%,/
